KB-V1 MDR tox = KB-V1 MDR subline cytotoxicity. KB-V1 MDR cells viability, CellTiter-Glo, 72 h. Potency, µM (series often up to 46.1 µM), actives largely listed as cytotoxic. 400,000 compounds, 3.4% hits; further: nearly all actives have a fitted effect of over 60% in size
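Luminescent ATP read-out (CellTiter-Glo, 10 min) measures survival of drug-selected KB-V1 MDR cells after 72 h, 37 degrees C compound exposure. Medium: phenol-red-free DMEM, 10% FBS. Values from fitted concentration-response curves.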
HT1080-NT tox = kills 2HG-producing HT-1080-NT fibrosarcoma cells | AID 686970 | 360,000 compounds, 1.6% hits | Potency, µM (titrated, usually from 46.1 µM), for the others: at the top dose activity, negative = less viability, actives largely listed as cytotoxic | HT-1080-NT fibrosarcoma viability, CellTiter-Glo ATP luminescence, 48 h;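 further: NT is the 2HG producing partner of a matched IDH1 knockdown line; 0% = DMSO-treated cells and -100% = media-only wells without cells; nearly all actives have a fitted effect of over 55% in size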
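Viability of the 2HG-overproducing fibrosarcoma line after 48 hours of compound exposure at 37 degrees C was determined by luminescence with CellTiter-Glo, and concentration-effect curves were then fitted and categorized.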
KB-3-1 tox = kills parental KB-3-1 adenocarcinoma cells; KB-3-1 viability, CellTiter-Glo ATP luminescence, 72 h; Potency, µM (series often up to 46.1 µM), usual class: cytotoxic; 400,000 compounds, 1.4% hits; AID 1347075; further: nearly all actives have a fitted effect of over 60% in size
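Cytotoxicity measured as CellTiter-Glo luminescence after 72 h at 37 C. Compound titrations were pinned onto drug-naive KB-3-1 parental adenocarcinoma cells grown in DMEM with 10% FBS, and normalized data fitted to concentration-response curves.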
HT1080 IDH1KD tx = HT-1080 IDH1 knockdown cell toxicity (counter line); Potency, µM (series often up to 46.1 µM), for the others: top-dose activity, negative = toxicity, actives largely listed as cytotoxic; HT-1080 IDH1 knockdown viability, ATP luminescence, 48 h; 360,000 compounds, 2% hits;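 further: 0% = DMSO wells and -100% = cell-free medium wells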
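IDH1KD HT-1080 cells, 750/well, RPMI + 5% FBS; compound pinned after 2 h settling; 48 h, 37 °C; CellTiter-Glo luminescence; % activity normalised to DMSO and no-cell wells; curves fitted, classed by r2 and efficacy.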
* hit, by the source's call; ! = a repeat was not active. A selection: hits, their analogues and other compounds. The true share with any hit is near 5.7%. The call rests on the fitted dose curve; in most records, active means well fitted curve in the direction sought with a large enough effect; inconclusive means small, poorly fitted or top-dose-only effect, or another doubt; inactive means no such curve, though single readings can be large; an effect the other way counts as inactive or inconclusive. Unless noted, on the % scale 0 is the no-effect control and ±100 the full control effect; potency means the concentration at half of the fitted maximal effect.

For CCCOC(=O)c1c(NC(=O)C2c3ccccc3Oc3ccccc32)sc2c1CCC(C)C2 (configuration not stated) the results were KB-V1 MDR tox inactive and KB-3-1 tox inactive.
Screening Cc1cc(C)cc(NC(=O)CSc2oc(-c3cccs3)nc2S(=O)(=O)c2ccccc2)c1 returned KB-V1 MDR tox inactive and KB-3-1 tox inactive.
`COc1cccc(NC(=S)NC(=O)/C=C/c2ccco2)c1` gave KB-V1 MDR tox inconclusive, HT1080-NT tox 21µM*, KB-3-1 tox inconclusive and HT1080 IDH1KD tx 6.5µM*.
`CCc1nnc(SC(CC)C(=O)Nc2ccc(OC)c(Cl)c2)c2cc3occc3n12` (configuration not stated) gave KB-V1 MDR tox inactive and KB-3-1 tox inactive.
O=C(NCCNc1ccc([N+](=O)[O-])cc1C(F)(F)F)c1cccc(F)c1 was read as KB-V1 MDR tox 18µM*, HT1080-NT tox -16%, KB-3-1 tox inconclusive and HT1080 IDH1KD tx -28%.
Screening CCOc1ccc(S(=O)(=O)Nc2ccccc2C(=O)Nc2ccccc2N2CCOCC2)cc1 returned KB-V1 MDR tox inactive, HT1080-NT tox -1%, KB-3-1 tox inactive and HT1080 IDH1KD tx -2%.
Screening Cc1onc(-c2ccccc2)c1C(=O)NC(=S)NNC(=O)c1ccc(O)cc1O returned KB-V1 MDR tox 3.3µM*, HT1080-NT tox inconclusive, KB-3-1 tox 4.6µM* and HT1080 IDH1KD tx -28%.
Screening COc1ccccc1CNS(=O)(=O)c1cc(CN2C(=O)c3cccnc3C2=O)ccc1OC returned KB-V1 MDR tox inconclusive, HT1080-NT tox 3%, KB-3-1 tox inactive and HT1080 IDH1KD tx 1%.
Screening COc1ccc(N2C(=O)c3ccccc3NC(=O)C2C(=O)NCCc2ccccc2F)cc1 (configuration not stated) returned KB-V1 MDR tox inactive, HT1080-NT tox 5%, KB-3-1 tox inactive and HT1080 IDH1KD tx 15%.
For Cc1cc(S(=O)(=O)n2ccnc2C(C)C)cc([N+](=O)[O-])c1C the results were KB-V1 MDR tox inactive and KB-3-1 tox inactive.
Screening COc1cccc(OC)c1NC(=O)Cc1nn(C)c(=O)c2ccccc12 returned KB-V1 MDR tox inactive, HT1080-NT tox 1%, KB-3-1 tox inactive and HT1080 IDH1KD tx 0%.
For O=C(CSc1ncc2c(n1)-c1ccccc1N(Cc1ccccc1)S2(=O)=O)Nc1ccccc1 the results were KB-V1 MDR tox inactive and KB-3-1 tox inactive.
Screening COc1cc(S(=O)(=O)N2CCN(c3ccccc3)CC2)ccc1Cl returned KB-V1 MDR tox 23µM*, HT1080-NT tox 2%, KB-3-1 tox inactive and HT1080 IDH1KD tx 12%.
Screening COc1ccc(S(=O)(=O)Nc2ccc(Cc3ccncc3)cc2)cc1C returned KB-V1 MDR tox inactive, HT1080-NT tox inconclusive, KB-3-1 tox inactive and HT1080 IDH1KD tx -13%.
`COc1ccc(N2C(c3ccsc3)=Cc3cc4c(cc3C2c2c[nH]c3ccccc23)OCO4)cc1` (configuration not stated) gave KB-V1 MDR tox inactive, HT1080-NT tox 21µM*, KB-3-1 tox inconclusive and HT1080 IDH1KD tx inconclusive.
O=C(CSc1ncn(-c2ccccc2)n1)Nc1nc2ccccc2s1 was read as KB-V1 MDR tox 18µM*, HT1080-NT tox -14%, KB-3-1 tox inactive and HT1080 IDH1KD tx -7%.
O=C(/C=C/c1ccccc1)c1ccccn1 was read as KB-V1 MDR tox inactive, HT1080-NT tox inconclusive, KB-3-1 tox inactive and HT1080 IDH1KD tx inconclusive.
`COc1ccccc1N1CCN(C(=O)CCS(=O)(=O)c2cc(Br)cc3c2N(C(=O)C2CC2)CC3)CC1` gave KB-V1 MDR tox inactive and KB-3-1 tox inactive.
For COc1ccc(CCNc2nc(C)nc3c2oc2ccccc23)cc1OC the results were KB-V1 MDR tox 16µM*, HT1080-NT tox -10%, KB-3-1 tox inconclusive and HT1080 IDH1KD tx -19%.
For CC(C)CCNC(=O)CN1C(=O)c2cccnc2Sc2ccccc21 the results were KB-V1 MDR tox inactive and KB-3-1 tox inactive.
`CN(C)CCNC(=O)c1cc2sc3ccccc3c2s1` gave KB-V1 MDR tox inactive, HT1080-NT tox 21µM*, KB-3-1 tox inactive and HT1080 IDH1KD tx 23µM*.
CC(=O)c1c(C)[nH]c(C(=O)NCc2ccccc2Cl)c1C was read as KB-V1 MDR tox 23µM*, HT1080-NT tox 0%, KB-3-1 tox inactive and HT1080 IDH1KD tx -1%.
Screening CCCCCCCCCCOC(=O)Cn1c(COc2ccc(OC)cc2)[n+](C)c2ccccc21 returned KB-V1 MDR tox inactive, HT1080-NT tox 21µM*, KB-3-1 tox 21µM*! and HT1080 IDH1KD tx 13µM*.

Source: PubChem BioAssay (National Center for Advancing Translational Sciences (NCATS))
